Hits are enriched below; roughly 8.1% of the tested compounds scored in any of these assays.
SW480 rereplic = A quantitative high throughput screen for small molecules that induce DNA re-replication in SW480 colon adenocarcinoma cells; actives 1.8% (n = 340,000); Potency, µM (series often up to 46.1 µM), without a hit: at the top dose re-replication activation, usual class: activators; SW480 DNA re-replication, Hoechst DNA content imaging, 48 h; also: % of control where 0% means no effect; nearly all actives have a fitted effect of over 55% in size
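Image-based DNA-content assay: after two days of treatment, nuclei were labelled with the DNA dye Hoechst and imaged, and hits were compounds raising the count of nuclei showing high fluorescence intensity.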
MCF10A rereplic = A quantitative high throughput screen for small molecules that induce DNA re-replication in MCF 10a normal breast cells. MCF 10A DNA re-replication, Hoechst nuclear intensity, 48 h. Potency, µM (top dose mostly 46.1 µM), without a hit: at the top dose activity, positive = re-replication, actives largely listed as activators. actives 2.9% (n = 350,000); also: % of control where 0% means no effect; nearly all actives have a fitted effect of over 50% in size
ELG1 DNA repair = qHTS screen for small molecules that inhibit ELG1-dependent DNA repair in human embryonic kidney (HEK293T) cells expressing luciferase-tagged ELG1. Potency, µM (highest dose often 46.1 µM), for the others: at the top dose activity change, negative = inhibition, actives largely listed as inhibitors. AID 504467, 2011. actives 2.3% (n = 330,000). HEK293T ELG1-luciferase reporter, luminescence, 16 h; DNA damage induced by 5-fluorouridine; also: % is scaled to controls: 0 for no effect and ±100 for the full control effect; nearly all actives have a fitted effect of over 55% in size
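Cells (2,000 per well) received 5-fluorouridine plus test compound or DMSO and were incubated 16 hr at 37 °C, 5% CO2. Luciferase activity was read by luminescence 30 min after ONE-Glo addition; signal suppression marked inhibition of damage-induced ELG1 function.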
KB-3-1 cytotox = qHTS assay for MDR1-selective chemotherapeutics: Primary screen using the parental adenocarcinoma cell KB-3-1; Potency, µM (series often up to 46.1 µM), most hits filed as cytotoxic; actives 1.4% (n = 400,000); AID 1347075, 2019; KB-3-1 viability, CellTiter-Glo ATP luminescence, 72 h; also: % is scaled to controls: 0 for no effect and ±100 for the full control effect; nearly all actives have a fitted effect of over 60% in size
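Parental KB-3-1 viability, qHTS format: 72 h compound exposure, 37 °C; CellTiter-Glo; media-only wells and DMSO plates as controls; concentration-effect fits on corrected data.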
KB-V1 cytotox = qHTS assay for MDR1-selective chemotherapeutics: Primary screen using the drug-selected MDR subline cells KB-V1; actives 3.4% (n = 400,000); KB-V1 MDR cells viability, CellTiter-Glo, 72 h; Potency, µM (highest dose often 46.1 µM), actives largely listed as cytotoxic; also: % is scaled to controls: 0 for no effect and ±100 for the full control effect; nearly all actives have a fitted effect of over 60% in size
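Luminescent ATP read-out (CellTiter-Glo, 10 min) measures survival of drug-selected KB-V1 MDR cells after 72 h, 37 degrees C compound exposure. Medium: phenol-red-free DMEM, 10% FBS. Values from fitted concentration-response curves.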
The depositor's hits bear a star; i = inactive; ? = inconclusive; nt = no result shown; ! = repeats disagree; [ ] = dose if it differs, or a comment. Calls follow the shape of the dose curve; as a rule, active = well fitted curve in the direction sought with a large enough effect; inconclusive = small, poorly fitted or top-dose-only effect, or another doubt; inactive = no such curve, though single readings can be large; an effect the other way counts as inactive or inconclusive. Potency is read from the fitted curve at half-maximal effect.

SMILES	SW480 rereplic	MCF10A rereplic	ELG1 DNA repair	KB-3-1 cytotox	KB-V1 cytotox
CCCNC(=O)c1c(N)n(-c2cc(OC)cc(OC)c2)c2nc3ccccc3nc12	9.2µM*	16.4µM*	18.4µM*	i	i
CN(C)CCN1CCN(C(c2ccnc3ccccc23)c2nnnn2-c2ccc3c(c2)OCCO3)CC1 (configuration not stated)	nt	nt	nt	i	i
Cc1ccc(-c2cc(C(F)F)n3ncc(C(=O)N4CCCc5ccccc54)c3n2)cc1	-3.2%	18.4%	-27.5%	i	i
CSc1ccc(/C=C/C(=O)c2ccc(O)cc2)cc1	21.4%	?	?	?	?
O=S1(=O)CCC(NC(=S)Nc2ccccc2)C1 (configuration not stated)	4.11µM*	1.1%	1.0%	i	i
Cc1ccc(C)c(OCC(=O)Nc2ccc3c(c2)OCO3)c1C	?	6.1%	-10.9%	8.2µM*	?
O=C(NCc1ccccc1)C1C(c2ccc3c(c2)OCO3)=Nc2ccccc2N1C(=O)c1ccco1 (configuration not stated)	nt	nt	nt	7.31µM*	?
CCOC(=O)N1CCC(NC(=O)CN(c2ccc(C(C)C)cc2)S(=O)(=O)c2c(C)nn(C)c2C)CC1	-1.3%	6.3%	2.0%	?	i
CC1CCCC(C)N1S(=O)(=O)c1ccc(S(=O)(=O)NCCc2ccncc2)cc1 (configuration not stated)	-0.5%	-5.7%	-17.7%	i	?
O=C1C(O)=C(O)C(=O)C(O)=C1O	-6.7%	1.8%	nt	nt	nt
Cc1noc(C)c1CSc1nc2ccccc2c(=O)n1-c1ccccc1	13µM*	7.31µM*	-18.5%	5.8µM*	5.8µM*
Cc1ccccc1-c1cc2nc(Oc3cccc4ccccc34)n(C)c(=O)c2s1	nt	nt	nt	i	i
COC(=O)Nc1sc2c(c1C(N)=O)CCCC2	nt	nt	nt	i	i
O=C(NCc1ccccc1)C(c1ccccc1)n1c(-c2ccccn2)nc2ccccc21 (configuration not stated)	nt	nt	nt	i	i
COC(=O)c1ccc(OCC2c3cc(OC)c(OC)cc3CCN2C(=O)c2ccco2)cc1 (configuration not stated)	-7.0%	?	?	i	6.51µM*
COc1ccc(C2CC(c3ccccc3)=NN2C(=O)CCC(=O)O)cc1 (configuration not stated)	-1.8%	4.5%	0.7%	i	i
O=C(Cn1nnc(-c2ccccc2)n1)N/N=C/c1cc([N+](=O)[O-])ccc1O	4.2%	12.1%	-26.8%	?	?
Cc1ccc(NC(=O)c2cc3ccccn3n2)cc1F	nt	nt	nt	i	i
Cc1cc(NC(=O)/C=C/c2ccc(Br)cc2)no1	10.3µM*	4.4%	?	i	?
CCC(C)NC(=O)c1c(N)n(/N=C/c2cccnc2)c2nc3ccccc3nc12 (configuration not stated)	5.8µM*	2.06µM*	11.6µM*	?	?
O=C1c2ccccc2C(=O)N1CCCCN(C(=O)c1cc2ccccc2oc1=O)c1ccc(Cl)cc1	-4.0%	0.1%	23.1µM*	i	i
CCc1cccc(C)c1NC(=S)NCCc1c(C)[nH]c2ccc(C)cc12	?	10.3µM*	-25.4%	?	?
COc1ccc(CNc2nc3ccccc3n2CCN2CCCCC2)cc1	-2.6%	?	?	i	i
OC(CN1CCOCC1)CN(c1ccccc1)c1ccccc1 (configuration not stated)	-7.5%	16.3%	-2.7%	i	14.6µM*
Cc1ccccc1C(=O)Nc1sc2c(c1C(=O)N1CCCCC1)CCC(C)C2 (configuration not stated)	nt	nt	nt	i	i
Cc1ccccc1OCC(=O)NNC(=S)NC(=O)c1ccco1	?	14.1µM*	16.1%	?	i
CC(=O)Nc1ccc(S(=O)(=O)N(CC(=O)O)Cc2ccccc2)cc1	-2.5%[9.22 µM]	-1.7%	nt	i	i
Nc1sccc1C(=O)NC1CC1	nt	nt	nt	i	i
CN(CC(=O)Nc1cccc(F)c1)C(=O)c1cccc2ccccc12	-3.2%	11.6%	5.9%	i	18.4µM*
O=C(COc1ccc(/C=N/NC(=O)CSCc2ccc([N+](=O)[O-])cc2)cc1)NCc1ccco1	-2.1%	?	23.1µM*	i	i
